Laboratory results from the supplement of paper PMC10849652.
Targets with a hit are over-represented here; the source holds about 7,900 in all. About 0.6% of all pairs of compound and target were hits.

Compound: c1cn2cc(-c3ccc4cn[nH]c4c3)nc(Nc3ccc(N4CCOCC4)cc3)c2n1 [entospletinib]
Assay: log2 fold change, soluble protein after heating vs DMSO (PISA); higher = thermal stabilisation; K562 cells, 10 uM, 30 min; active = over 0.2 and 3.5 SD of the protein, either way, in both replicates (recomputed)
Summary of the method: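 K562 cells at 2×10^6 cells/mL were treated with 10 μM compound for 30 min. Aliquots were heated for 3 min across 48°C-58°C, pooled, and extracted in PBS with 0.5% NP-40 at 4°C; soluble protein was the supernatant after 21,000xg for 90 min. Soluble protein was quantified by TMTpro 16plex LC-MS/MS with channel sums equalised, and reported as log2 fold change in thermal stability against DMSO controls, with values from duplicates.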

UniProt Q13469, sequence (Q13469 whole entry, looked up): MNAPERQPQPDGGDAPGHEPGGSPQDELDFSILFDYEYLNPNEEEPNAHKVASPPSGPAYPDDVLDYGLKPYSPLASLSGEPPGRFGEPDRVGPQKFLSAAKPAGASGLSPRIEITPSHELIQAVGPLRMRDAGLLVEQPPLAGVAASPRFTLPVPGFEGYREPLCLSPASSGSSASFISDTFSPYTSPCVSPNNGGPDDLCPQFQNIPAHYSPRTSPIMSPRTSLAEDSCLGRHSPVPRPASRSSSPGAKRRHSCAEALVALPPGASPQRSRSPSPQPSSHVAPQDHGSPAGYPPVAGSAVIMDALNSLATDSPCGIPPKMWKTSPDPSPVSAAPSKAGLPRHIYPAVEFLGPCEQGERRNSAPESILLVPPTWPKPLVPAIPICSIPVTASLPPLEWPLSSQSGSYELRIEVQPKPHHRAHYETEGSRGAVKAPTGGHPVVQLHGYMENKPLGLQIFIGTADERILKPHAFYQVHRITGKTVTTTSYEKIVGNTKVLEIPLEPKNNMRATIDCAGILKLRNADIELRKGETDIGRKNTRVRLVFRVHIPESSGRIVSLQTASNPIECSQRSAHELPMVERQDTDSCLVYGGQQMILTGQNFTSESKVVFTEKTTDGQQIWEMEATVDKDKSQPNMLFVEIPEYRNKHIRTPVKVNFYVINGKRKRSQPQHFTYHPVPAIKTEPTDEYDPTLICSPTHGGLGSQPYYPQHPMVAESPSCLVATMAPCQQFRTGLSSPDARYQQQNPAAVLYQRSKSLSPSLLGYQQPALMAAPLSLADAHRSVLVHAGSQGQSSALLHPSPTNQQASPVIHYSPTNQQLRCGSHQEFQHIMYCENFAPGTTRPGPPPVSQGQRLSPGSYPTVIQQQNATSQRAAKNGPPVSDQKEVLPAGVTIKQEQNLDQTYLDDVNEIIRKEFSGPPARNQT
UniProt Q15746, sequence (Q15746 whole entry, looked up): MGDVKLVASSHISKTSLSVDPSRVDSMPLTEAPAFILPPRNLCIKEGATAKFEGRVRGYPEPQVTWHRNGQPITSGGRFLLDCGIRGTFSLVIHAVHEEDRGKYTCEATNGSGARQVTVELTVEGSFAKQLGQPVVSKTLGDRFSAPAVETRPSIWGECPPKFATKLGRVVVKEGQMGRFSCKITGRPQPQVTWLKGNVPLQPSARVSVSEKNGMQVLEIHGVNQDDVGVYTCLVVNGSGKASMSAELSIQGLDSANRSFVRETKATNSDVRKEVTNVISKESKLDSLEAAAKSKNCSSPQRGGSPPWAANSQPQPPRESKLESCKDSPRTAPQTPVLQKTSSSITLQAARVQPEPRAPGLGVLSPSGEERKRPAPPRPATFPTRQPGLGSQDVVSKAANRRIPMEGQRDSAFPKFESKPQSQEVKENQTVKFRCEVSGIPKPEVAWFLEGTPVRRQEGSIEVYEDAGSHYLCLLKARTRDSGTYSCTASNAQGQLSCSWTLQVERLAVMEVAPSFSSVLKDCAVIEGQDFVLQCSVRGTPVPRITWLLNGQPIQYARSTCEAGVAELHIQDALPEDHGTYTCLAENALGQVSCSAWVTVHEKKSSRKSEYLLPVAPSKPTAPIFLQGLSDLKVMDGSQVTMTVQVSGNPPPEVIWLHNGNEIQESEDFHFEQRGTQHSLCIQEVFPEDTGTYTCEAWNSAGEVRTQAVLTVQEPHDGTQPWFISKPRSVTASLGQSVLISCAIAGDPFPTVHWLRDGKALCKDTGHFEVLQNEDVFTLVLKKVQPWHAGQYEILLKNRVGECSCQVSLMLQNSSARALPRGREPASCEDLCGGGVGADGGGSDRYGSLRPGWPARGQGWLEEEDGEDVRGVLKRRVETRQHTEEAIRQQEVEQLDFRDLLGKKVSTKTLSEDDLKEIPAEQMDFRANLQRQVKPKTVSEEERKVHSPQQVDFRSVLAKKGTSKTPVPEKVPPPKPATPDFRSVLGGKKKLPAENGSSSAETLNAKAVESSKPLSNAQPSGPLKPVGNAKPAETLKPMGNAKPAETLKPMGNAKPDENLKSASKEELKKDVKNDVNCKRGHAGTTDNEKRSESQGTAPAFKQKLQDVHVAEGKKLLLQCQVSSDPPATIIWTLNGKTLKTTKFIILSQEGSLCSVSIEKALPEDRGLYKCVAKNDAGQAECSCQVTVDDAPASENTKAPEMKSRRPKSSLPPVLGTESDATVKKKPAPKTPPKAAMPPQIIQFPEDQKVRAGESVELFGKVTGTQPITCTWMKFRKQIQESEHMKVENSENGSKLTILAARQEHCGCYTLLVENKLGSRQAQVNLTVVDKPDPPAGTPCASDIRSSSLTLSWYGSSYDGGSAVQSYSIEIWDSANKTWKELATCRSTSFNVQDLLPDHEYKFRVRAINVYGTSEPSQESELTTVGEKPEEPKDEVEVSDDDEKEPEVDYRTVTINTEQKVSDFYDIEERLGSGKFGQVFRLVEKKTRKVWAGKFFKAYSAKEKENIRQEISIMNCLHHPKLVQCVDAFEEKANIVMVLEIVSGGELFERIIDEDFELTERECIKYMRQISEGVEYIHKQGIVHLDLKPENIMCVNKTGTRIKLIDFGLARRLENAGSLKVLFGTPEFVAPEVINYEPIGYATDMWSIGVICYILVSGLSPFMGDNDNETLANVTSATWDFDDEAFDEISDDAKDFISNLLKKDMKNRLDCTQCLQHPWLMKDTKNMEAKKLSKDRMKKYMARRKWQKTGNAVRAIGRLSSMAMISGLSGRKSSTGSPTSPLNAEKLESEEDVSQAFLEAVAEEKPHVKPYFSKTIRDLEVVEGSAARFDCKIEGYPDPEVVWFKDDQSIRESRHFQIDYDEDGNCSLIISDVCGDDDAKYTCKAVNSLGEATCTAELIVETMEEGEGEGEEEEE
UniProt Q8NCF5, sequence (Q8NCF5 whole entry, looked up): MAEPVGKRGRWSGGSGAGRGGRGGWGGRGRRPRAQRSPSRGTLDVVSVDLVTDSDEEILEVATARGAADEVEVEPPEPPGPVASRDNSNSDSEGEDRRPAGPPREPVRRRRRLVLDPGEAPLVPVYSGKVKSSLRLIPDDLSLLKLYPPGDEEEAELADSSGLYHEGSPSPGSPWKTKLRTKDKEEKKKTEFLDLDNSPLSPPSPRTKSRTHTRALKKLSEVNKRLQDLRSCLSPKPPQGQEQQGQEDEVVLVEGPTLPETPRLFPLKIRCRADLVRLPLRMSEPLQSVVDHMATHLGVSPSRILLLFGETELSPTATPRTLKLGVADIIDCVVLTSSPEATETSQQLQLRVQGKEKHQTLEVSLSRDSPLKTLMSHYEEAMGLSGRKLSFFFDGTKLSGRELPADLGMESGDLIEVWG
UniProt Q14978, sequence (Q14978 whole entry, looked up): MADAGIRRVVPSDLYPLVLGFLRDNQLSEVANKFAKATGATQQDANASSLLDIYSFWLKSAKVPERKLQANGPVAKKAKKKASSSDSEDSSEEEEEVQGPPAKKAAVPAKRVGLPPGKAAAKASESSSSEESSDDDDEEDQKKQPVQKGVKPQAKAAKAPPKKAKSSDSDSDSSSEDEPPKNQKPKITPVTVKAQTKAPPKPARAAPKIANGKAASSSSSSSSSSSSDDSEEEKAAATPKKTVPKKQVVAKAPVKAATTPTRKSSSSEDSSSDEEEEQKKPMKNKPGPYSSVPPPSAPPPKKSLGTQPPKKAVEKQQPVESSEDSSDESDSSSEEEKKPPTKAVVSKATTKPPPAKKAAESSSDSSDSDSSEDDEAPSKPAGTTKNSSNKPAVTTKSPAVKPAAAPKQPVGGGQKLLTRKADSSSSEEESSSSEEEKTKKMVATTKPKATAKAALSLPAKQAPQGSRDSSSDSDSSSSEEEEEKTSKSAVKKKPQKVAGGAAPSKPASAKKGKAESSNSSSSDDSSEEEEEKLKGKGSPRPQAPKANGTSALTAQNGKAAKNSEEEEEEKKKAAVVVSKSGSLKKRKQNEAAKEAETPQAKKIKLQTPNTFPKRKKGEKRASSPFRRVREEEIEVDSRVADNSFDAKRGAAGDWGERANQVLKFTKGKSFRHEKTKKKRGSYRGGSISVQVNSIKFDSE
UniProt Q9H3L0, sequence (Q9H3L0 whole entry, looked up): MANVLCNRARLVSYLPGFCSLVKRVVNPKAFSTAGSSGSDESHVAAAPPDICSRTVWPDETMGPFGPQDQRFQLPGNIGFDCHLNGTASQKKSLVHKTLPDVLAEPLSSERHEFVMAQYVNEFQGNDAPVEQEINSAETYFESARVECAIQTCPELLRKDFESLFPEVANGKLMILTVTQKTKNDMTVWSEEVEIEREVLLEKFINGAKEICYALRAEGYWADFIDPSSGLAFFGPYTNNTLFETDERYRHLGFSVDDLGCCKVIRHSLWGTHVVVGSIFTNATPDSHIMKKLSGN
UniProt Q16656, sequence (Q16656 whole entry, looked up): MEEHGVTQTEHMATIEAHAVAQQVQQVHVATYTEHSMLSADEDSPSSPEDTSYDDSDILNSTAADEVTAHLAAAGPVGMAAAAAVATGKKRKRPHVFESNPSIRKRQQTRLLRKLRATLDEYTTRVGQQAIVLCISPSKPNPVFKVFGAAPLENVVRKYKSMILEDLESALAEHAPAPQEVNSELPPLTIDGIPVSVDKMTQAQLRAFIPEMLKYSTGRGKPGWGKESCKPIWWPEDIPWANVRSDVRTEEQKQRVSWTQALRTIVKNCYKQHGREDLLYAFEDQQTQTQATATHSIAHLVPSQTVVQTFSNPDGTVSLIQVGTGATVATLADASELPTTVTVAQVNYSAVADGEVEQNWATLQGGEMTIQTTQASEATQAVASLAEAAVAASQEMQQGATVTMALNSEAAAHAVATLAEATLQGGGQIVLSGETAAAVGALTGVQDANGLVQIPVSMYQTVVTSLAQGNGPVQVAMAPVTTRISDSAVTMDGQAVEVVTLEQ
UniProt Q9BWT6, sequence (Q9BWT6 whole entry, looked up): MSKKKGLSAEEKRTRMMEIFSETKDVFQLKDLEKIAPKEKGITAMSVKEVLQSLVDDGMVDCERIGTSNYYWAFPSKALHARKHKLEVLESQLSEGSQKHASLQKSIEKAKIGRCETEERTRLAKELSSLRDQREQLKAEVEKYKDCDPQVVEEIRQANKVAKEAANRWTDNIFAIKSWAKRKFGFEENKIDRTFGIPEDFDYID

log2 fold change, inactive:
NEK3 (UniProt P51956) -0.002, ORC3 (UniProt Q9UBD5) -0.144, NFATC2IP (UniProt Q8NCF5) -0.054, NUDT21 (UniProt O43809) 0.016, NFX1 (UniProt Q12986) 0.095, NUP205 (UniProt Q92621) -0.041, MYH11 isoform 2 (UniProt P35749) -0.047, MRPS17 (UniProt Q9Y2R5) 0.118, MUL1 (UniProt Q969V5) -0.005, MT-ND4 (UniProt P03905) 0.022, MRPS25 (UniProt P82663) 0.029, NQO1 (UniProt P15559) -0.101, NPC1 (UniProt O15118) 0.023, MND1 (UniProt Q9BWT6) 0.047, MMADHC (UniProt Q9H3L0) 0.158, OSBPL8 (UniProt Q9BZF1) 0.084, MRPS26 (UniProt Q9BYN8) 0.078, NRF1 isoform 4 (UniProt Q16656) -0.041, MYLK (UniProt Q15746) -0.041, NMD3 (UniProt Q96D46) -0.001, NUDT16 (UniProt Q96DE0) 0.044, NOLC1 isoform 2 (UniProt Q14978) 0.062, MTOR (UniProt P42345) -0.012, MSH6 (UniProt P52701) -0.053, NISCH (UniProt Q9Y2I1) 0.045, NUP98 (UniProt P52948) 0.003, NDUFB8 (UniProt O95169) 0.067, NEU1 (UniProt Q99519) -0.025, NFATC2 (UniProt Q13469) -0.012, NANS (UniProt Q9NR45) 0.025, NELFA (UniProt Q9H3P2) -0.005, MSH2 (UniProt P43246) -0.006, MTMR14 (UniProt Q8NCE2) -0.061, NOP53 (UniProt Q9NZM5) -0.001
